Reference: the supplement of paper PMC6411743
± gives the standard deviation of the averaged measurements. Of roughly 5,400 targets only a part is listed; those with the largest changes were picked by preference.

Biological target: T1, UniProt Q8TD55|Q8TD55-2
T1 sequence (whole entry): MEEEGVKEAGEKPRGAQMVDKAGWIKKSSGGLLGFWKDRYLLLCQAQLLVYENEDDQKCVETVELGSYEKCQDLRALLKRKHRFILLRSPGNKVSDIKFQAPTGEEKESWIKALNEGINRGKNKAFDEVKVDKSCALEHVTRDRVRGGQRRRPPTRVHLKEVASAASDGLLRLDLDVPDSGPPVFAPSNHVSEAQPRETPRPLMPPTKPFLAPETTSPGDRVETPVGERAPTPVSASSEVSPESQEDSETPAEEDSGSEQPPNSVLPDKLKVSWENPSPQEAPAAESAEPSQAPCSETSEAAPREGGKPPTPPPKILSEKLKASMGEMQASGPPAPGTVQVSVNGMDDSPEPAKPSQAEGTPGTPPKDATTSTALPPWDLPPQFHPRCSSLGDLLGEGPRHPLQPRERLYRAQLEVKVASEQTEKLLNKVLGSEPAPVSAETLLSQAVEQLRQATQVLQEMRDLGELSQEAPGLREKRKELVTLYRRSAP
Assay: NP40-soluble protein abundance relative to vehicle (solubility fold change) (ratio); higher = more soluble protein in presence of GTP
Method: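 Solubility proteome profiling in Jurkat crude lysate. Lysate was treated with Mg-GTP (0.1-10 mM) for 10 min at room temperature and 3 min at 37 °C, then solubilised with 0.8% NP40 and benzonase, followed by ultracentrifugation. Proteins were quantified by TMT10 LC-MS/MS; the value is the NP40-soluble abundance relative to the NP40-processed vehicle, from 3 independent experiments.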

Compound: Nc1nc2c(ncn2[C@@H]2O[C@H](COP(=O)(O)OP(=O)(O)OP(=O)(O)O)[C@@H](O)[C@H]2O)c(=O)[nH]1 [guanosine triphosphate]
- NP40-soluble protein abundance (concentration: 0.1mM): 1.07 ± 0.12
- NP40-soluble protein abundance (concentration: 0.5mM): 0.933 ± 0.0094
- NP40-soluble protein abundance (concentration: 1mM): 1.12 ± 0.072
- NP40-soluble protein abundance (concentration: 2mM): 0.933 ± 0.018
- NP40-soluble protein abundance (concentration: 4mM): 0.96 ± 0.072
- NP40-soluble protein abundance (concentration: 6mM): 0.918 ± 0.046
- NP40-soluble protein abundance (concentration: 8mM): 0.943 ± 0.13
- NP40-soluble protein abundance (concentration: 10mM): 1.03 ± 0.097
